GDH-TPI counter – GDH-TPI coupled enzyme inhibition counter-screen | GDH-TPI coupled enzyme counterscreen, NADH absorbance | inhibition, % at 4.8 µM | 360,000 compounds, 1.2% hits; in the data active = inhibition above about 30%;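 note: 0% = DMSO wells and 100% = wells lacking the enzyme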
FadD28 FP inh – M. tuberculosis FadD28 bisubstrate binding inhibition | FadD28 bisubstrate probe binding, fluorescence polarization | inhibition, % at 12.5 µM | 360,000 compounds, 0.22% hits | AID 588549; in the data active = inhibition above about 8.5%, passing the limit was not always enough
3CLpro inhibitor – SARS-CoV 3CLpro protease inhibition; inhibition, % at 6 µM; recombinant SARS-CoV 3CLpro, quenched FRET peptide cleavage; 290,000 compounds, 0.14% hits; P0C6X7; in the data active = inhibition above about 12%
BioA inh – inhibitors of Mycobacterium tuberculosis BioA enzyme. purified M. tuberculosis BioA enzyme, plate reader. inhibition, % at 9.99 µM. 360,000 compounds, 0.096% hits. AID 602481; in the data active = inhibition above about 40%
Mtb FBA inh – Mtb fructose-bisphosphate aldolase inhibition. inhibition, % at 1 µM. P9WQA3. AID 588726. purified M. tuberculosis FBA, fluorescence read-out. 360,000 compounds, 2.3% hits; in the data active = inhibition above about 27%;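 note: 0% = vehicle and 100% = reference inhibitor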
Target sequence (P9WQA3 whole entry, looked up): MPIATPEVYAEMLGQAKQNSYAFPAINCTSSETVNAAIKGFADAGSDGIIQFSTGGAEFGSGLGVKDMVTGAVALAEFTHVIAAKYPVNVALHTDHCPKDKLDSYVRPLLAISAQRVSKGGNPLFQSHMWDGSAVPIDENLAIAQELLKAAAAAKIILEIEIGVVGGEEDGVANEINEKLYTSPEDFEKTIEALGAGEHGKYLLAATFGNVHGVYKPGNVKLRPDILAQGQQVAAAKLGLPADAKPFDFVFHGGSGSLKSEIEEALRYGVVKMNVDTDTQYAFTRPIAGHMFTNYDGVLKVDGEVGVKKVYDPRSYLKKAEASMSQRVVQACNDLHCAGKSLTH
* = called active by the depositor. The list is not random: actives were taken first. Their share in the collection is about 3.1%.

What do the screens show for `CC(C)c1ccc(NC(=O)C(=O)C2C(=O)Nc3ccccc32)cc1` (configuration not stated)?
GDH-TPI counter: 7; FadD28 FP inh: 15*; 3CLpro inhibitor: 4; Mtb FBA inh: 6

Results for CO[C@@H]1CN(C)C(=O)c2cc(NC(=O)C3CC3)ccc2OC[C@@H](C)N(S(=O)(=O)c2ccc(Cl)cc2)C[C@H]1C ?
BioA inh: 2

Results for C[C@H](CO)N1C[C@H](C)[C@H](CN(C)C(=O)Nc2ccc3c(c2)OCO3)OCCCC[C@H](C)Oc2ccc(NS(=O)(=O)c3ccc(Cl)cc3)cc2C1=O ?
BioA inh: -2

How did C1=C(c2ccc(-c3ccccc3)cc2)Nc2ncnn2C1c1ccco1 (configuration not stated) do in these assays?
GDH-TPI counter: 9; FadD28 FP inh: -2; 3CLpro inhibitor: 3; BioA inh: -14; Mtb FBA inh: 13

Results for Cc1cccc(C2=NN(c3ccccc3)[C@H](CO)[C@H]2c2ccccc2)c1 ?
GDH-TPI counter: -9; FadD28 FP inh: 1; BioA inh: -1; Mtb FBA inh: 59*

Results for O=C(COc1cccnc1[N+](=O)[O-])N1CCN(S(=O)(=O)c2ccccc2)CC1 ?
GDH-TPI counter: -10; FadD28 FP inh: -3; 3CLpro inhibitor: 0; Mtb FBA inh: -1

What do the screens show for `CN(C)c1ccc(/C=N\NC(=O)c2ccc(Cn3cc(Cl)cn3)cc2)cc1`?
GDH-TPI counter: 35*; FadD28 FP inh: -1; 3CLpro inhibitor: 6; Mtb FBA inh: 0

What do the screens show for `Cc1c(NC(=S)N/N=C/c2cc([N+](=O)[O-])ccc2O)c(=O)n(-c2ccccc2)n1C`?
GDH-TPI counter: 49*; FadD28 FP inh: 2; 3CLpro inhibitor: 0; BioA inh: 0; Mtb FBA inh: -11

What do the screens show for `COCC(=O)N(C)C[C@H]1Oc2cc(C3=CCCC3)ccc2S(=O)(=O)N([C@H](C)CO)C[C@@H]1C`?
BioA inh: 0

How did O=C(c1cc(-c2ccc(F)cc2)nc2ccccc12)N1CCC1 do in these assays?
GDH-TPI counter: 9; FadD28 FP inh: 0; Mtb FBA inh: 9

What do the screens show for `CCCCCCn1c(C(C)NC(=O)c2ccco2)nc2ccccc21` (configuration not stated)?
GDH-TPI counter: -5; FadD28 FP inh: -5; 3CLpro inhibitor: 2; BioA inh: 1; Mtb FBA inh: -4

Results for COc1ccc(C(=O)COC(=O)CCC(=O)Nc2ccc(C(C)=O)cc2)cc1 ?
GDH-TPI counter: 7; FadD28 FP inh: -1; 3CLpro inhibitor: 3; BioA inh: -2; Mtb FBA inh: active

Results for COc1ccc(/C=N/NC(=O)c2nc(-c3ccccc3)n(-c3ccccc3)n2)cc1OC ?
GDH-TPI counter: 37*; FadD28 FP inh: 0; 3CLpro inhibitor: -1; BioA inh: 0; Mtb FBA inh: 2

Results for CC(/C=C/c1ccco1)=N\NC(=O)c1cccc(Cl)c1 ?
GDH-TPI counter: 32*; FadD28 FP inh: -1; 3CLpro inhibitor: 4; BioA inh: -1; Mtb FBA inh: 1

How did c1ccc(CSc2nccc(-c3ccco3)n2)cc1 do in these assays?
GDH-TPI counter: 13; FadD28 FP inh: -2; BioA inh: 1; Mtb FBA inh: 0

How did CC1(OC(=O)C2CCCC2)C(=O)C=C2C=C(c3ccsc3)OC=C2C1=O (configuration not stated) do in these assays?
GDH-TPI counter: 14; FadD28 FP inh: 5; BioA inh: -2; Mtb FBA inh: 0

What do the screens show for `Cc1noc(C)c1S(=O)(=O)N(C)C[C@@H]1Oc2ccc(NS(=O)(=O)c3ccc(Cl)cc3)cc2C(=O)N([C@H](C)CO)C[C@@H]1C`?
BioA inh: 3

How did COc1ccc(/C=N/NC(=O)c2cccnc2)cc1 do in these assays?
GDH-TPI counter: 14; FadD28 FP inh: 1; 3CLpro inhibitor: 4; BioA inh: 9; Mtb FBA inh: -1

Results for Cc1ccc[n+](CC(=O)Nc2ccc([N+](=O)[O-])cc2)c1 ?
GDH-TPI counter: 42*; FadD28 FP inh: 1; 3CLpro inhibitor: -2; BioA inh: 7; Mtb FBA inh: 2

How did CCCC(=O)N1CCN(Cc2ccc3c(c2)OCO3)CC1 do in these assays?
GDH-TPI counter: 6; FadD28 FP inh: -2; 3CLpro inhibitor: 0; BioA inh: 1; Mtb FBA inh: 4

What do the screens show for `COc1ccc(C2=CC(=O)CC(C)(C)C2)cc1OC`?
GDH-TPI counter: 35*; FadD28 FP inh: -2; BioA inh: 10; Mtb FBA inh: 5

Results for N#Cc1cc2cc3c(cc2nc1N1CCOCC1)OCO3 ?
GDH-TPI counter: 1; FadD28 FP inh: -4; 3CLpro inhibitor: 3; BioA inh: -3; Mtb FBA inh: 112*

Results for COc1ccc(-c2ccc(C#N)c(SCC(=O)OCc3ccccc3)n2)cc1OC ?
GDH-TPI counter: 23; FadD28 FP inh: -4; 3CLpro inhibitor: 5; BioA inh: -1; Mtb FBA inh: active

What do the screens show for `CCc1cc2c(-c3ccccc3)cc(=O)oc2cc1OC(C)C(=O)O` (configuration not stated)?
GDH-TPI counter: 14; FadD28 FP inh: -8; 3CLpro inhibitor: 7; BioA inh: 1; Mtb FBA inh: 4

Results for C[C@@H]1CN([C@H](C)CO)C(=O)c2cccc(NS(=O)(=O)c3ccc(F)cc3)c2O[C@@H]1CN(C)Cc1ccc(C(F)(F)F)cc1 ?
BioA inh: 2

How did C[C@@H]1CN([C@H](C)CO)C(=O)c2cc(NC(=O)Nc3ccccc3)ccc2O[C@@H](C)CCCCO[C@H]1CN(C)Cc1ccccc1 do in these assays?
BioA inh: 2

How did Cc1cc(OCC(=O)C(C)(C)C)c2c(C)c(C)c(=O)oc2c1 do in these assays?
GDH-TPI counter: 5; FadD28 FP inh: -2; 3CLpro inhibitor: 1; BioA inh: 1; Mtb FBA inh: 49*

Results for Cc1ccc2nc3c(cc(C(=O)NCc4ccccc4)c(=N)n3CCCn3ccnc3)c(=O)n2c1 ?
GDH-TPI counter: 11; FadD28 FP inh: -1; BioA inh: -2; Mtb FBA inh: 131*

What do the screens show for `COc1ccc(/C=C(\NC(=O)c2ccccc2)C(=O)NCc2cccnc2)cc1`?
GDH-TPI counter: -1; FadD28 FP inh: 1; 3CLpro inhibitor: -8; Mtb FBA inh: 0

How did COc1ccccc1-c1coc2c(CN3CCCCC3C)c(O)ccc2c1=O (configuration not stated) do in these assays?
GDH-TPI counter: 30; FadD28 FP inh: -6; 3CLpro inhibitor: -3; BioA inh: 0; Mtb FBA inh: 135*

What do the screens show for `Cc1onc(-c2ccccc2Cl)c1C(=O)Nc1cccc(-c2nc3ncccn3c2C)c1`?
GDH-TPI counter: 26; FadD28 FP inh: -3; 3CLpro inhibitor: -1; BioA inh: 7; Mtb FBA inh: 175*

What do the screens show for `CCc1ccc[n+](-c2[nH]c(=O)sc2/C=N/N=C(\N)[O-])c1`?
GDH-TPI counter: 6; FadD28 FP inh: -3; 3CLpro inhibitor: -5; Mtb FBA inh: 1

What do the screens show for `CC1(C)Cc2c(C#N)c(NCCN3CCOCC3)nc(-c3ccco3)c2CO1`?
GDH-TPI counter: -4; FadD28 FP inh: -2; 3CLpro inhibitor: -4; BioA inh: 2; Mtb FBA inh: 13

How did Oc1ccc(/C=N/NC(=S)Nc2cccnc2)c(O)c1O do in these assays?
GDH-TPI counter: 37*; FadD28 FP inh: 0; 3CLpro inhibitor: -1; BioA inh: 1; Mtb FBA inh: -9

What do the screens show for `O=C(Nc1ccc2c(c1)[C@@H]1C[C@@H](CC(=O)N3CCOCC3)O[C@H](CO)[C@@H]1O2)NC1CCCC1`?
BioA inh: -3

How did CCOCCC(=O)Nc1ccc2c(c1)c(=O)n(C)n2C/C=C/c1ccccc1 do in these assays?
GDH-TPI counter: 4; FadD28 FP inh: -2; BioA inh: 1; Mtb FBA inh: 113*

Screens as filed in PubChem.
